Where “and” joins values, the source holds several entries; their conditions need not be identical. Equal entries are not always repeated. Inconclusive results are not listed. The source holds several records for some structures; these can differ, active in one and inactive in another. Calls of active or inactive are those of the source. Unless noted, calls come from the whole dose curve; as a rule, active = well fitted curve in the direction sought with a large enough effect in the repeat runs; inconclusive = weak or mixed curves; inactive = no such curve, though single readings can be large; an effect the other way counts as inactive or inconclusive.

The nature of test [1]: qHTS assay to identify small molecule agonists of the vitamin D receptor (VDR) signaling pathway - cell viability counter screen (AID 743224). Note: nearly all actives have a fitted effect of over 50% in size. Note: potency is the fitted concentration of half-maximal effect. The procedure, abridged: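 VDR-bla cell line, quantitative HTS format; 16 h compound incubation (37C, 5% CO2); ATP-based CellTiter-Glo luminescence measured in the reporter assay wells.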
On the technique in general: In qHTS, concentration-response curves come from the screen itself.

Test [2] in a line: qHTS assay to identify small molecule antagonists of the vitamin D receptor (VDR) signaling pathway - cell viability counter screen (AID 743225). Note: nearly all actives have a fitted effect of over 50% in size. The procedure, abridged: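 HEK293T VDR-bla; cpd + 1a,25-(OH)2D3 3 nM final, 16 h 37C/5% CO2; B/G FRET substrate 2 h RT; then CellTiter-Glo 30 min RT, luminescence.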
Test [3] is described as follows: qHTS assay to identify small molecule agonists of the NFkB signaling pathway (AID 1159509; active = well fitted curve in the direction sought with a large enough effect in the signal ratio in the repeat runs, not every such curve was filed as active; the % refers to the signal ratio). In a few lines:
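ME-180 NFkB-bla, 2,000 cells/well, overnight plating; cpd pinned in DMSO, 5 h 37 C; B/G FRET substrate 1.5 h RT; ex 405, em 460/530 nm.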

A short description of test [4]: qHTS assay to identify small molecule agonists of the endoplasmic reticulum stress response signaling pathway (AID 1159516; active = well fitted activation curve with a large enough effect in the signal ratio in the repeat runs, not every such curve was filed as active; the % refers to the signal ratio; note: potency is the fitted concentration of half-maximal effect). In a few lines:
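ER stress element reporter (bla) in HeLa. 1,500 cells/well, overnight attachment; 5 hr compound; 2 hr RT substrate; dual-emission fluorescence.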

Test [5] is described as follows: qHTS assay to identify small molecule agonists of the endoplasmic reticulum stress response signaling pathway - cell viability counter screen (AID 1159517; calls by dose curve; note: nearly all actives have a fitted effect of over 50% in size; note: potency is the fitted concentration of half-maximal effect). The procedure, abridged: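 CellTiter-Glo was added to wells already read for beta-lactamase FRET, and luminescence was recorded 30 min later. Cells: ESRE-bla HeLa, 1,500 per well, compound exposure 5 hr at 37 C.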

Test [6] in a line: qHTS assay to identify small molecule antagonists of the retinoid-related orphan receptor gamma (ROR-gamma) signaling pathway - cell viability counter screen (AID 1159520). Note: nearly all actives have a fitted effect of over 50% in size. Note: potency is the fitted concentration of half-maximal effect. In a few lines: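 Tet-on ROR gamma CHO cells (1,000/well) were plated 4 hr, given compounds in DMSO for 2 hr at 37 C, then induced with 1 uM final doxycycline for 16 hr. Viability was read as ATP by CellTiter-Glo luminescence after 30 min.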

For test [7], the target named is Nuclear receptor ROR-gamma (Homo sapiens) (UniProt P51449). Put plainly: qHTS assay to identify small molecule antagonists of the retinoid-related orphan receptor gamma (ROR-gamma) signaling pathway (AID 1159521; note: nearly all actives have a fitted effect of over 50% in size; note: potency is the fitted concentration of half-maximal effect). In a few lines:
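Cells were plated, rested 4 h at 37 C, exposed to compounds for 2 h, then given 1 uM final doxycycline hyclate to induce RORγ expression. After 16 h, ONE-Glo luminescence from the ROR response element reporter was measured.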

Test [8] can be described thus: qHTS assay to identify small molecule agonists of the AP-1 signaling pathway (AID 1159526; calls by dose curve).
Test [9] is described as follows: qHTS assay to identify small molecule agonists of the RXR signaling pathway - cell viability counter screen (AID 1159529). Note: nearly all actives have a fitted effect of over 50% in size. Note: potency is the fitted concentration of half-maximal effect. In a few lines:
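Steps: seed RXR-alpha-UAS-bla HEK 293T cells in assay medium containing 2% charcoal-stripped FBS; incubate 5 hr; add compounds in DMSO; incubate 16 hr at 37 C; after the bla read, add CellTiter-Glo and read luminescence at 30 min.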

Test [10] is described as follows: qHTS assay to identify small molecule antagonists of the retinoid acid receptor (RAR) signaling pathway - cell viability counter screen (AID 1159551). Note: nearly all actives have a fitted effect of over 35% in size. The procedure, abridged: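 Following overnight attachment, C3RL4 reporter cells received DMSO-dissolved compounds and then retinol (1 uM final). Six hours later at 37 C, ATP content was measured by CellTiter-Glo luminescence.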

Test [11] is described as follows: qHTS assay to identify small molecule antagonists of the retinoic acid receptor (RAR) signaling pathway (AID 1159552; note: nearly all actives have a fitted effect of over 50% in size; note: potency is the fitted concentration of half-maximal effect). The procedure, abridged: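 Retinol at 1 uM final stimulated RARE-luciferase expression in C3RL4 cells exposed to test compounds for 6 hr at 37 C. Reduced luminescence, read 30 min after detection reagent, indicated pathway antagonism.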
Test [12] is described as follows: qHTS assay to identify small molecule agonists of the retinoic acid receptor (RAR) signaling pathway (AID 1159553). The conditions noted are these: C3RL4 RARE luciferase reporter, agonist, 6 h; activation: at 73.3 µM (top of the series). In a few lines:
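Cell line C3RL4, RARE luciferase reporter. Treatment: compounds in DMSO, 6 hr, 37 C, 5% CO2, after overnight plating. Detection: luminescence, 30 min RT after reagent.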

A short description of test [13]: qHTS assay to identify small molecule agonists of the AP-1 signaling pathway - cell viability counter screen (AID 1159525; calls by dose curve; note: nearly all actives have a fitted effect of over 55% in size; note: potency is the fitted concentration of half-maximal effect). The procedure, abridged:
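ME-180 AP-1-bla, 2500 cells/well, Opti-MEM + 0.5% dialyzed FBS; overnight 37 °C; cpd 15-pt titration, 5 h 37 °C; CellTiter-Glo 30 min RT; luminescence read; normalised to TOAB and DMSO controls.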

The target in test [14] is Retinoic acid receptor RXR-alpha (Homo sapiens) (UniProt P19793). Put plainly: qHTS assay to identify small molecule agonists of the RXR signaling pathway (AID 1159527; calls by dose curve; note: nearly all actives have a fitted effect of over 35% in size; note: potency is the fitted concentration of half-maximal effect). In a few lines:
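Cells plated at 2,000/well, rested 5 hr at 37 C, pin-dosed with DMSO compound solutions, incubated 16 hr, then loaded with B/G FRET substrate for 2 hr at RT before dual-emission fluorescence reading.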

Test [15] can be described thus: qHTS assay to identify small molecule antagonists of the estrogen related receptor (ERR) signaling pathway (AID 1224819). The procedure, abridged: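 LOPAC library screened for antagonism as reduced One-Glo luminescence in ERR reporter cells (2,000/well). Compounds were added after 6 h pre-incubation and left 18 h at 37C; reading followed a 30 min room-temperature reagent step.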

Test [16] concerns estrogen-related receptor alpha (ERRalpha) with PGC-1alpha coactivator, human. As to the kind of experiment: qHTS assay to identify small molecule antagonists of the estrogen related receptor signaling pathway with the pleiotropic PPARgamma coactivator (PGC) (AID 1224821; calls by dose curve). In a few lines: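 Luminescent read-out (One-Glo, 30 min at room temperature) following 18 h treatment of PGC/ERR cells at 37 C with compounds delivered in DMSO. Cells had settled 6 h at 37 C/5% CO2 before dosing.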

The nature of test [17]: qHTS assay to identify small molecule antagonists of the estrogen related receptor signaling pathway with the pleiotropic PPARgamma coactivator (PGC) cell viability counter screen (AID 1224822;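 note: viability read after 17.5 h compound exposure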). The procedure, abridged:
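qHTS format, DMSO compound stocks pin-transferred onto PGC/ERR cells 6 h after plating; 17.5 h exposure at 37 C, then CellTiter-Fluor fluorescence.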

Sequence of Retinoic acid receptor RXR-alpha (Homo sapiens) (P19793 whole entry, looked up): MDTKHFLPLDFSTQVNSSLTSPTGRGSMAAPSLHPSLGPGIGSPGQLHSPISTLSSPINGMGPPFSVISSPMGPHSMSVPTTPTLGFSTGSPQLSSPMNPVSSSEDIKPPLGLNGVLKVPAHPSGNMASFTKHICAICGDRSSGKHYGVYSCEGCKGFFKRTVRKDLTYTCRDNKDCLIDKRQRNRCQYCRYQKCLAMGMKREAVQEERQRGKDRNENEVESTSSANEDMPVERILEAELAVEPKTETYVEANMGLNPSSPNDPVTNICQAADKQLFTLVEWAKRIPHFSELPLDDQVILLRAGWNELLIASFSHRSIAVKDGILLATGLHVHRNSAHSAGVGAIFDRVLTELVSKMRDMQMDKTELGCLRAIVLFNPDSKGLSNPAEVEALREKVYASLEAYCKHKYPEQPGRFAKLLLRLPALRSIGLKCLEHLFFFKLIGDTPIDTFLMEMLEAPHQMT

In the case of `CN1CCCN=C1COC(=O)C(O)(c1ccccc1)C1CCCCC1` (stereo not given), the Potency result in test [1], in test [2], in test [3], in [4], in [5] and in test [6] was “inactive” throughout. The Potency result in [7], in test [8], in test [9], in test [10], in [11] and in [12] was “inactive” throughout.

As to `O[C@@H]1CO[C@H]2[C@@H]1OC[C@@H]2O`, the Potency result in test [1], in test [2], in test [3], in test [4], in [5] and in [7] was “inactive” each time. Moreover, the Potency entry in [13], in test [8], in test [14], in [9], in test [10] and in test [11] was “inactive” in each case. In addition, in test [12], the Potency entry is “inactive”.

Take `NC1[C@H]2CN(c3nc4c(cc3F)c(=O)c(C(=O)O)cn4-c3ccc(F)cc3F)C[C@@H]12` (stereo not given in full): the Potency result in [3], in test [4], in test [5], in test [7], in [13] and in test [8] was “inactive” in each case. Also, the Potency result in test [9] and in test [10] was “inactive” in each case. Besides, in test [14], the Potency is 19 µM (active). The result in test [15], in test [16] and in test [17] was inactive.

On to `O=C1Cc2ccccc2N1c1c(Cl)cccc1Cl`, for which the Potency result in test [1], in test [3], in test [4], in test [5], in test [6] and in [10] was “inactive” throughout. Further, the Potency result in test [11] and in [12] was “inactive” in each case.

`CC(C)(O)c1ccc(CNC(=O)c2cccnc2Oc2ccc3nonc3c2)cc1`: the Potency entry in [1], in test [2], in [3], in test [4], in test [5] and in test [7] was “inactive” in each case. In addition, the Potency entry in test [13], in test [8], in test [10] and in [12] was “inactive” in each case.

In the case of `CCCCN(CCN(CCCC)C(=O)N1CCOCC1)C(=O)N1CCOCC1`, the Potency in test [1] is 33.5 µM (active). Moreover, the Potency result in test [2], in test [3], in test [4], in test [5], in test [6] and in [13] was “inactive” each time. Further, the Potency entry in test [14], in [9], in [10] and in test [11] was “inactive” in each case.

Consider `CC1(C)S[C@@H]2[C@H](NC(=O)C(c3ccccc3)S(=O)(=O)O)C(=O)N2[C@H]1C(=O)O` (stereo not given in full), for which the Potency entry in [1], in test [2], in [3], in test [4], in [5] and in test [7] was “inactive” each time. Also, the Potency result in test [13], in test [8], in [14], in test [9], in test [10] and in [11] was “inactive” each time. In addition, the Potency entry in test [12] is “inactive”.

For the compound `COC(=O)[C@H]1[C@H]2C[C@@H]3c4[nH]c5cc(OC)ccc5c4CCN3C[C@H]2C[C@@H](OC(=O)/C=C/c2ccc(O)c(OC)c2)[C@@H]1OC`, the Potency entry in test [2], in [3], in test [4], in test [5], in [13] and in test [8] was “inactive” in each case. For the same compound, the Potency result in test [9] and in test [10] was “inactive” in each case. Also, the Potency in test [7] is 13.3 µM (active).

In the case of `CCCCCCCCC(CCCCCC)C(=O)O` (stereo not given), the Potency result in test [3], in test [4], in [7] and in [10] was “inactive” throughout. The Potency was 54.9 µM (active) in test [5] and 49 µM (active) in test [13].

Consider `C[C@]12CC[C@@H]3c4ccc(O)cc4CC[C@H]3[C@@H]1CC[C@@H]2OC(=O)CCC1CCCC1`, for which the Potency is 43.6 µM (active) and inactive in test [1]; 43.3 µM (active) in [6]; 30.6 µM (active) in test [7]; 49 µM (active) and 26.8 µM (active) in [9]; 61.1 µM (active) and inactive in [11]. Also, the Potency entry in test [2], in test [3], in test [4], in [5] and in test [10] was “inactive” throughout.

For `OCCOCC#CCOCCO`, the Potency result in test [1], in [2], in test [3], in test [5], in test [7] and in [13] was “inactive” in each case. Besides, the Potency entry in [8], in [14], in test [9] and in test [10] was “inactive” throughout. Besides, in [4], the Potency was 49 µM (active).

The values are drawn from PubChem BioAssay (Tox21).
